# Results filed as inconclusive are left out. A call without a number means that no potency is given here. Calls of active or inactive are those of the source. Unless noted, the call rests on the fitted dose curve.
# Biological target: Cytochrome P450 3A4 (Homo sapiens) (UniProt P08684)
# Assay: qHTS Assay for Activators of Cytochrome P450 3A4 (AID 885; active means well fitted activation curve with a large enough effect; further: nearly all actives have a fitted effect of over 65% in size)
# Conditions: recombinant CYP3A4, Luciferin-PPXE luminescence, 60 min; series mostly up to 57.1 µM
# Procedure, shortened: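 Quantitative HTS format: compounds preincubated with 20nM human CYP3A4 and Luciferin-PPXE substrate at KM, reaction started by NADPH regeneration, stopped after 60 min, luciferase luminescence read 20 min later.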
# Cytochrome P450 3A4 (Homo sapiens), sequence (P08684 whole entry, looked up): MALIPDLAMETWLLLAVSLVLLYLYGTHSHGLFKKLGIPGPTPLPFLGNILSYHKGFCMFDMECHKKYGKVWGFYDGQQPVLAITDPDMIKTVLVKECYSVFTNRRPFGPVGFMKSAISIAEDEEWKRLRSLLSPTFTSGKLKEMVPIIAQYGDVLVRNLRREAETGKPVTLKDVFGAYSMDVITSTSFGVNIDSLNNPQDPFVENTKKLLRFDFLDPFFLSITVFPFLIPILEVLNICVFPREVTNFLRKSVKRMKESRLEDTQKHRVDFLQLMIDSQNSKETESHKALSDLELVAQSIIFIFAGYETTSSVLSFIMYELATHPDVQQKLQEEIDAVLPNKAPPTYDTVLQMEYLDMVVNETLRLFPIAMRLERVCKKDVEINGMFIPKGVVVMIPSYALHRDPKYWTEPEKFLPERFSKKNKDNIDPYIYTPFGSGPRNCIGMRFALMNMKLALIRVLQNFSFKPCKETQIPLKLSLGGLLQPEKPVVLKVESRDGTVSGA
row,SMILES,Potency
1,C=CCn1c(=O)n(CC=C)c(=O)n(CC=C)c1=O,inactive
2,Cc1ccc(N)cc1[N+](=O)[O-],inactive
3,O=C1c2c(O)ccc([N+](=O)[O-])c2C(=O)c2c([N+](=O)[O-])ccc(O)c21,inactive
4,COc1ccc(C)cc1N,inactive
5,c1ccc2c(c1)ccc1ncccc12,inactive

# Biological target: Peroxisome proliferator-activated receptor delta (Homo sapiens) (UniProt Q03181)
# Assay: qHTS assay for small molecule agonists of peroxisome proliferator-activated receptor delta signaling (AID 588534)
# Conditions: HEK293T PPARdelta-UAS-bla, beta-lactamase ratio, 18 h; series mostly up to 76.7 µM
# Procedure, shortened: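 Cell-based beta-lactamase reporter assay run in agonist mode: cells seeded and incubated 5 hrs at 37 C, compounds added and incubated 18 hrs at 37 C. CCF4 dye fluorescence read after 2 hrs at RT; EC50 and efficacy from Hill fits.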
# Peroxisome proliferator-activated receptor delta (Homo sapiens), sequence (Q03181 whole entry, looked up): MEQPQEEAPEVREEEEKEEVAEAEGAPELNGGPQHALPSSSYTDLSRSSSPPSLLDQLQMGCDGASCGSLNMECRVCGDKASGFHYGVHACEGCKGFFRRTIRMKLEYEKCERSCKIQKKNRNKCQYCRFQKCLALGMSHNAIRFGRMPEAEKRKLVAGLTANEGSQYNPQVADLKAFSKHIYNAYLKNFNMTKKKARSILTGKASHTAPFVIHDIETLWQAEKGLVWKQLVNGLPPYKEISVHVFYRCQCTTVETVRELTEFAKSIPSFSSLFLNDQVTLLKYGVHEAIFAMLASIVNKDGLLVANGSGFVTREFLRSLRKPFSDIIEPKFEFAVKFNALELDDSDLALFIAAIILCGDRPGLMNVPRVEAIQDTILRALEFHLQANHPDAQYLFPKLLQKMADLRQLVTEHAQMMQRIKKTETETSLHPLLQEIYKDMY
row,SMILES,outcome
1,C=CCn1c(=O)n(CC=C)c(=O)n(CC=C)c1=O,inactive
2,Cc1ccccc1,inactive
3,Cc1ccc(N)cc1[N+](=O)[O-],inactive
4,Cc1ccccc1C,inactive
5,CCOP(=O)(OCC)Oc1nc(Cl)c(Cl)cc1Cl,inactive
6,c1ccc2c(c1)Oc1ccccc1S2,inactive
7,[O-][N+](=Nc1ccccc1)c1ccccc1,inactive
8,Oc1cc(Cl)cc(Cl)c1Cl,inactive
9,NCCN,inactive
10,COc1ccc(N=[N+]([O-])c2ccc(OC)cc2)cc1,inactive
11,O=C1c2c(O)ccc([N+](=O)[O-])c2C(=O)c2c([N+](=O)[O-])ccc(O)c21,inactive
12,CC1(C)CCC(Cc2ccc(Cl)cc2)C1(O)Cn1cncn1 (centres undefined),inactive
13,COc1ccc(C)cc1N,inactive
14,COS(C)(=O)=O,inactive
15,CO,inactive
16,C=CCCC,inactive
17,c1ccc2c(c1)ccc1ncccc12,inactive

# Biological target: Peroxisome proliferator-activated receptor gamma (Homo sapiens) (UniProt P37231)
# Assay: qHTS assay for small molecule antagonists of peroxisome proliferator-activated receptor gamma signaling (AID 588537; active means well fitted inhibition curve with a large enough effect in the signal ratio, with a control signal flat, not every such curve was filed as active; the % refers to the signal ratio; further: potency means the concentration at half of the fitted maximal effect)
# Conditions: HEK293 PPARg-UAS-bla, beta-lactamase ratio, antagonist mode; series mostly up to 76.8 µM
# Procedure, shortened: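 Step one: plate 3000 HEK293 UAS-bla cells per well in medium with 1% stripped serum and hold 6-6.5 h at 37 C. Step two: add compound and 50 nM agonist for 16 h. Step three: CCF4 loading, fluorescence read.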
# Peroxisome proliferator-activated receptor gamma (Homo sapiens), sequence (P37231 whole entry, looked up): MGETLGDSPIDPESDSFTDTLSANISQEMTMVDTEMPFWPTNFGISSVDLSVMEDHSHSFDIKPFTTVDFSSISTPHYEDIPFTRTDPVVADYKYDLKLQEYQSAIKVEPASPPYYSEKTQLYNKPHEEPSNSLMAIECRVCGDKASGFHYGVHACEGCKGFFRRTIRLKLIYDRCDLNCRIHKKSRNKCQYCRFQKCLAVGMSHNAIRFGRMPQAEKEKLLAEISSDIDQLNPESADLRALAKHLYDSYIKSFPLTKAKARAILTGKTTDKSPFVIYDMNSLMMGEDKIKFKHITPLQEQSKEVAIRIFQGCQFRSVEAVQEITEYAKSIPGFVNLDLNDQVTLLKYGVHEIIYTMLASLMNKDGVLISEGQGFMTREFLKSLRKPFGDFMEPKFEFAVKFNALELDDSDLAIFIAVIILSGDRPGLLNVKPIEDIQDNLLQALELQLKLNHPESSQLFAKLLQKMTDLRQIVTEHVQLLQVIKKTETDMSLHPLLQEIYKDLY
row,SMILES,Potency
1,Cc1ccccc1C,inactive
2,CC1(C)CCC(Cc2ccc(Cl)cc2)C1(O)Cn1cncn1 (centres undefined),inactive
3,CC(C)NC(=O)N1CC(=O)N(c2cc(Cl)cc(Cl)c2)C1=O,44.7 µM (active)
4,CCOCn1c(-c2ccc(Cl)cc2)c(C#N)c(Br)c1C(F)(F)F,39.8 µM (active)
5,[CH3][Sn]([CH3])([Cl])[Cl],inactive

# Biological target: Vitamin D3 receptor (Homo sapiens) (UniProt P11473)
# Assay: qHTS assay for small molecule antagonists of vitamin D receptor signaling (AID 588541);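 further: receptor activated by calcitriol during compound treatment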
# Conditions: HEK293T VDR-UAS-bla, beta-lactamase ratio, antagonist mode; series mostly up to 76.7 µM
# Procedure, shortened: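 VDR-UAS-bla HEK293T cells in 2% charcoal-stripped FBS were stimulated with 1-alpha,25-dihydroxyvitamin D3 (3 nM final) plus compound for 16 h at 37 C. The beta-lactamase CCF4 readout was normalized to 50 nM agonist and DMSO, and Hill fits gave IC50.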
# Vitamin D3 receptor (Homo sapiens), sequence (P11473 whole entry, looked up): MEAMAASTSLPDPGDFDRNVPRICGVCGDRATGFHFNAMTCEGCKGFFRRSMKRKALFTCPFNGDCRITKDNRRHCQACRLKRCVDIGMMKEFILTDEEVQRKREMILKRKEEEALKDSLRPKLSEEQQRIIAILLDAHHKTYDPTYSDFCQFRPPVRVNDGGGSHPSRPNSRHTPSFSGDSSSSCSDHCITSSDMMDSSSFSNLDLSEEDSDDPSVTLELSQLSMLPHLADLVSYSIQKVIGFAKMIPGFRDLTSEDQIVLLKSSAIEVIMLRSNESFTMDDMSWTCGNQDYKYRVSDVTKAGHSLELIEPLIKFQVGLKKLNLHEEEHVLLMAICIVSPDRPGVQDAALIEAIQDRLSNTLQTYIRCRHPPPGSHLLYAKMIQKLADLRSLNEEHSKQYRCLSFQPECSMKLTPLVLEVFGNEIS
row,SMILES,Potency
1,ClC1=C(Cl)[C@]2(Cl)[C@H]3[C@H]([C@@H]4C=C[C@H]3C4)[C@]1(Cl)C2(Cl)Cl,inactive
2,CC1(C)CCC(Cc2ccc(Cl)cc2)C1(O)Cn1cncn1 (centres undefined),inactive
3,[CH3][Sn]([CH3])([Cl])[Cl],inactive

# Biological target: Vitamin D3 receptor (Homo sapiens) (UniProt P11473)
# Assay: qHTS assay for small molecule agonists of vitamin D receptor signaling (AID 588543)
# Conditions: HEK293T VDR-UAS-bla, beta-lactamase ratio, 16 h; series mostly up to 76.8 µM
# Procedure, shortened: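 Measured: β-lactamase reporter activity (CCF4, 405 nm excitation, 460/530 nm emission) in HEK293T VDR-UAS-bla cells after 16 h compound exposure at 37 °C. Normalization against 50 nM 1α,25-dihydroxyvitamin D3 and DMSO; Hill-fit EC50.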
row,SMILES,outcome
1,N#CC(Br)(Br)C(N)=O,inactive
2,CON=C(C(=O)OC)c1ccccc1CO/N=C(\C)c1cccc(C(F)(F)F)c1,inactive
3,ClC1=C(Cl)[C@]2(Cl)[C@H]3[C@H]([C@@H]4C=C[C@H]3C4)[C@]1(Cl)C2(Cl)Cl,inactive
4,CC1(C)CCC(Cc2ccc(Cl)cc2)C1(O)Cn1cncn1 (centres undefined),inactive
